Shown are actives, neighbours in structure and some others; about 21% of the full set was active somewhere.
Shiga toxin inh: A qHTS for Small Molecule Inhibitors of Shiga Toxin | 290,000 tested, 9.2% active | AID 2315, 2010 | Vero cells, Shiga toxin protein synthesis inhibition reporter | inhibition, % at 38.7 µM; in the data active = inhibition mostly above about 28%, no sharp cut-off; inactive = mostly below about 43%; also: 0% is about no effect
Pf growth 96h: Primary qHTS for delayed death inhibitors of the malarial parasite plastid, 96 hour incubation | 320,000 tested, 6.9% active | P. falciparum luciferase reporter growth, 96 h | AID 504834, 2011 | Potency, µM (doses to about 28.7 µM), without a hit: top-dose activity change, negative = inhibition, actives largely listed as inhibitors; also: potency is read from the fitted curve at half-maximal effect; % is scaled to controls: 0 for no effect and ±100 for the full control effect
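P. falciparum expressing integrated firefly luciferase, in erythrocytes at 2% hematocrit, 0.05% parasitemia, incubated with compounds 96 h at 37 C, 5% CO2. Growth inhibition read as loss of luminescence; two-generation exposure targets delayed-death apicoplast inhibitors.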
CHX counter: Cycloheximide Counterscreen for Small Molecule Inhibitors of Shiga Toxin; 300,000 tested, 12% active; cell reporter, cycloheximide protein synthesis inhibition counterscreen; max response, %; in the data active = max response mostly above about 13%, no sharp cut-off; inactive = mostly below about 14%; also: read at 38.3 µM for the half of the compounds with a filed dose; 0% is about no effect
Pf growth 48h: Primary qHTS for delayed death inhibitors of the malarial parasite plastid, 48 hour incubation. Potency, µM (highest dose often 28.7 µM), for inactives: top-dose activity change, negative = inhibition, usual class: inhibitors. P. falciparum luciferase growth in erythrocytes, 48 h. 310,000 tested, 5.9% active; also: potency is read from the fitted curve at half-maximal effect; % is scaled to controls: 0 for no effect and ±100 for the full control effect
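Luciferase-expressing parasites in RBCs, 2% Hct / 0.1% parasitemia final; RPMI 1640 + 0.5% Albumax; 37 C, 5% CO2, one generation; luminescence read-out, lower signal = inhibition.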
SARS PLpro yeast: qHTS of Yeast-based Assay for SARS-CoV PLP; S. cerevisiae expressing SARS-CoV PLpro, growth rescue; Potency, µM (top dose mostly 32.9 µM), without a hit: top-dose activity, positive = growth rescue, usual class: activators; 330,000 tested, 0.19% active; calls by dose curve; also: potency is read from the fitted curve at half-maximal effect; 0% is about no effect; nearly all actives have a fitted effect of over 55% in size
NS1 function inh: qHTS Assay for Inhibitors of Influenza NS1 Protein Function. Potency, µM (titrated, usually from 46.1 µM), without a hit: top-dose activity, positive = more growth. 270,000 tested, 0.4% active. AID 2326, 2010; calls by dose curve; also: potency is read from the fitted curve at half-maximal effect; actives are rising curves; nearly all actives have a fitted effect of over 50% in size
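OD600 was taken as the measure of yeast growth restored by compound in an NS1-expressing S. cerevisiae strain. Cells had been washed out of glucose medium and diluted 1:100 into galactose -URA medium, pH 6.0.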
* hit, by the source's call; ? = inconclusive; . = not tested or not shown; [ ] = remark or other dose. Unless noted, calls follow the shape of the dose curve; as a rule, active = well fitted inhibition curve with a large enough effect; inconclusive = small, poorly fitted or top-dose-only effect, or another doubt; inactive = no such curve, though single readings can be large or run the other way.

SMILES | Shiga toxin inh | Pf growth 96h | CHX counter | Pf growth 48h | SARS PLpro yeast | NS1 function inh
COc1ccc(NC(=O)/C=C/C(=O)O)c([N+](=O)[O-])c1 | 10.4 | 0.0% | 10.1 | -16.7% | -2.6% | 5.6%
Cc1ccc(OCC(=O)OCC(=O)Nc2ccc3c(c2)OCO3)cc1C | . | . | . | . | -2.4% | .
Cc1ccc(-c2csc(NC(=O)C3CCN(S(=O)(=O)c4cccs4)CC3)n2)cc1 | -3.5 | 11.7µM* | -2.8 | ? | -0.5% | 12.9%
CC(C)C[C@@]12C(=O)N(c3ccc(Br)cc3)C(=O)N1[C@H](c1ccc(Br)cc1)[C@@H]1C(=O)N(C(C)(C)C)C(=O)[C@@H]12 | -8.2 | ? | -2.4 | -40.3% | 4.9% | 18.6%
O=C(O)Cc1ccc(OCc2ccc(Cl)nc2)cc1 | 38.4 | 102.0% | 10.4 | 1.9% | 0.7% | .
O=C(Cn1cc(C(F)(F)F)ccc1=O)Nc1cc(S(=O)(=O)N2CCOCC2)ccc1Cl | -6.7 | 16.2% | -1.2 | -1.2% | 10.7% | 8.0%
Cc1ccc(N(CC2CO2)S(=O)(=O)c2ccc([N+](=O)[O-])cc2)cc1 (stereo unspecified) | 2.2 | -9.2% | -5.2 | -6.4% | -0.4% | -11.3%
O=C(Nc1cc(-c2ccccc2)[nH]n1)c1ccc(Cl)cc1 | 87.6* | -18.2% | 50.7* | -9.4% | 0.5% | 1.2%
CN(C)S(=O)(=O)c1cccc(NC(=S)N(CCC#N)Cc2cccnc2)c1 | -4.3 | 2.5% | -2.9 | -5.9% | -2.8% | .
COc1cc2ncc(C(=O)c3ccccc3)c(N3CCN(Cc4ccccc4)CC3)c2cc1OC | 15.4 | ? | 1.4 | 4.65µM* | -0.8% | 5.9%
CC(=O)N1CCN2C(=O)C1CCCC(=O)c1cc(C)ccc12 (stereo unspecified) | 6.9 | -17.3% | -1.1 | -17.6% | 8.3% | 7.3%
CCn1c(NC(=O)c2cccc(Cn3cc(Cl)cn3)c2)nc2ccccc21 | 36.1 | ? | 7.9 | 10.4µM* | 8.1% | -35.7%
O=C(c1ccc2ccccc2c1)C1CCCN(C(=O)CN2C(=O)CSC2=O)C1 (stereo unspecified) | 19.9 | 10.4µM* | 5.6 | 21.2% | 0.7% | -4.3%
CCNC(=O)[C@@H]1CCCN1C(=O)[C@H](CCCN=C(N)N)NC(=O)[C@H](CC(C)C)NC(=O)[C@@H](Cc1c[nH]c2ccccc12)NC(=O)[C@H](Cc1ccc(O)cc1)NC(=O)[C@H](CO)NC(=O)[C@H](Cc1c[nH]c2ccccc12)NC(=O)[C@H](Cc1cnc[nH]1)NC(=O)[C@@H]1CCC(=O)N1 | . | 1.51µM* | . | 1.35µM* | . | .
O=C(N/N=C\c1ccco1)Nc1cccc(Cl)c1 | 142.5* | 56.7% | 79.9* | 152.2% | -6.0% | -18.8%
COc1ccc(N2C(=O)CC(c3ccc(OC(C)C)cc3)C2=O)cc1 (stereo unspecified) | -4.9 | 7.38µM* | -4.1 | . | -1.2% | 2.5%
O=C(NC1(C(F)(F)F)N=C2SCCN2C1=O)c1ccccc1F (stereo unspecified) | -10.7 | 0.6% | -1.8 | 73.4% | 1.4% | 5.0%
Cc1cc2c(cc1C)CSC(c1ccc3ccccc3c1O)SC2 | -2.4 | ? | 10.5 | 9.28µM* | 3.9% | 10.1%
CCCCOc1ccc(C(=O)NCC2(c3ccccc3)CCOCC2)cc1 | -5.4 | 10.4µM* | 4.2 | ? | -8.5% | -36.6%
CCC1(C)NC(=O)N(CC(=O)NCC(=O)Nc2c(C)cc(C)cc2C)C1=O (stereo unspecified) | . | -8.4% | . | -24.3% | -5.3% | .
O=C(c1ccc(-c2ccccc2)cc1)N1CCN(c2ccccn2)CC1 | -3.1 | 66.2% | -2.7 | -4.8% | -3.2% | .
O=C(O)c1cc(-c2ccc(/C=N/N3C(=O)C4C5C=CC(C6CC56)C4C3=O)o2)ccc1Cl (stereo unspecified) | 7.6 | 6.1% | -1.8 | 6.6% | 1.3% | .
CCc1ccc(NC(=O)c2cnc3scc(C)n3c2=O)cc1 | 11.0* | 63.3% | 34.0* | 52.6% | -3.3% | -72.4%
NC(N)=NCCC[C@H](NC(=O)[C@H](Cc1ccccc1)NC(=O)[C@@H]1CCCN1C(=O)[C@H](CO)NC(=O)[C@H](Cc1ccccc1)NC(=O)CNC(=O)[C@@H]1CCCN1C(=O)[C@@H]1CCCN1C(=O)[C@@H](N)CCCN=C(N)N)C(=O)O | -6.5 | . | -5.2 | . | . | .
Cc1ccc(N/C(N)=N/c2nc(C)cc(N3CCCCC3)n2)c(C)c1 | 13.2 | ? | -1.8 | 0.0% | -1.8% | .
SMILES | Shiga toxin inh | Pf growth 96h | CHX counter | Pf growth 48h | SARS PLpro yeast | NS1 function inh
COc1cc(CN(C(=S)NCC(=O)NC2CC2)C2CCCC2)cc(OC)c1OC | -2.2 | 12.5% | -1.5 | -30.1% | -27.6% | -6.0%
COc1ccc(C)cc1N(CC(=O)N1CCCCCC1)S(=O)(=O)c1ccccc1 | -7.4 | 48.3% | -4.8 | ? | 0.2% | -7.3%
O=S1(=O)[C@H]2C[C@@H]3C=C[C@@]2(CN1Cc1cccc(C(F)(F)F)c1)O3 | 13.9 | 45.4% | 12.3* | 22.5% | 0.5% | -6.4%
Cc1cc(C(=O)CN2C(=O)NC(c3ccccc3)(c3ccccc3)C2=O)c(C)n1Cc1ccco1 | 50.8 | -22.0% | 7.0 | 1.31µM* | -0.4% | ?
COc1ccc(S(=O)(=O)n2ccnc2C)c(C)c1C | . | 44.1% | -1.4 | 32.1% | -5.7% | 3.1%
CCOc1ccc(C)cc1-n1nc2ccccc2n1 | 18.7 | ? | 20.1* | 19.9% | 1.3% | -15.2%
CC(=O)NC1C(=O)N(CCc2ccccc2)c2ccc(Br)cc21 (stereo unspecified) | -12.1 | 1.85µM* | -1.7 | . | -6.7% | 29.2%
CCN1CC(CN(C)Cc2nc(-c3cccs3)no2)CC1=O (stereo unspecified) | 15.9 | 11.7µM* | 7.1 | -0.1% | 0.5% | 0.6%
Cc1oc(-c2cccc(Cl)c2)nc1CN1CCC(C(=O)NC2CC2)CC1 | 1.3 | 45.3% | -1.2 | 16.2% | 0.6% | -8.7%
O=C(Nc1ccc(F)cc1)N1CCc2ccccc2C1 | 91.1* | 32.2% | 50.6* | 84.0% | -3.2% | -3.6%
COc1ccc(/C=C2\SC(=S)N(CCCC(=O)N3CCOCC3)C2=O)cc1OC | 36.8 | 0.0% | -4.9 | -28.4% | 0.6% | 9.0%
CC(C)c1ccc(C2=C(O)c3ccccc3C(=O)C2=O)cc1 | 9.8 | 163.6% | -2.5 | 1.47µM* | -92.2% | -16.3%
C[C@@H](CN=[N+]=[N-])CN1CC[C@H](C(C)(C)C)CCC1=O | 2.4 | 89.6% | -1.8 | 49.7% | . | 4.2%
CCC(C)(C(=O)NC1CCCCC1)N(C(=O)CNC(=O)c1ccccc1)c1c(C)n(C)n(-c2ccccc2)c1=O (stereo unspecified) | -1.7 | ? | -5.6 | -11.4% | 0.9% | .
Cc1cccc(-c2nc(C#N)c(N3CCCCCC3)o2)c1 | 70.2* | . | 27.6* | 11.1% | -7.3% | -6.1%
CCC12C(=O)C(CC)(C(c3ccccc3)=C1c1ccccc1)[C@@H]1C(=O)N(c3ccc(C)cc3)C(=O)C12 (stereo partly specified) | -6.2 | ? | 6.4 | ? | 7.0% | 7.0%
O=C(Nc1cccc(Cl)c1)OCc1cncs1 | 28.8 | 113.9% | 1.2 | 55.7% | -13.9% | -12.8%
COc1ccc(CCNC(=O)C2CCN(S(=O)(=O)c3ccc4nc5c(c(C(=O)O)c4c3)CCCC5)CC2)cc1OC | 4.4 | 9.28µM* | 13.0 | 20.9% | -1.5% | 3.3%
CC1(C)CC(=O)c2c(O)cc(OCC(=O)Nc3ccc(S(N)(=O)=O)cc3)cc2O1 | -7.0 | ? | -1.8 | -11.6% | -2.4% | 7.8%
CCOc1ccc(NC(=O)Cn2nnc(-c3ccccc3NC(=O)c3cccs3)n2)cc1 | 9.8 | ? | -0.6 | . | 4.4% | -7.8%
CCn1cc2nc(SCC(=O)Nc3ccccc3F)n(Cc3ccccc3)c(=O)c2n1 | -4.3 | 1.7% | -2.4 | ? | ? | 0.2%
COc1ccc(-c2nc(N)n(C(=O)c3ccco3)n2)cc1 | 3.3 | -3.8% | 11.8 | 41.1% | 0.1% | .
O=C(N/N=C/c1cccc(Cl)c1)C1CCCC1 | 54.4* | ? | 35.2* | 25.5% | ? | -16.8%
COc1ccccc1CNCC(=O)Nc1ccc(N2CCOCC2)cc1 | -11.1 | 1.2% | 0.4 | -2.8% | -19.3% | 7.1%
COC(=O)[C@@]1(Cc2ccc(F)cc2)[C@H]2c3cc(C(=O)N(C)C)n(CCSCCO)c3C[C@H]2CN1C(=O)c1ccccc1 | -11.5 | 13.1µM* | -4.4 | 6.57µM* | 6.3% | -6.0%
CC[C@@]12C(=O)N(c3cccc(C)c3)C(=O)N1[C@H](c1ccc(Br)cc1)[C@@H]1C(=O)N(C(C)(C)C)C(=O)[C@@H]12 | -4.0 | 2.33µM* | -3.7 | 3.29µM* | 2.5% | 17.2%
COC(=O)c1c(-c2ccc(C)cc2)csc1NC(=S)NC(=O)c1ccc(F)cc1 | 7.1 | 8.28µM* | -2.7 | ? | -3.7% | 13.0%
